Source: PubChem BioAssay (National Center for Advancing Translational Sciences (NCATS))
AMA1-RON2 inh: inhibitors of Plasmodium falciparum AMA1-RON2 interaction; 360,000 tested, 0.2% active; AlphaScreen AMA1-biotinylated RON2 peptide binding; Potency, µM (titrated, usually from 58.2 µM), usual class: inhibitors; note: nearly all actives have a fitted effect of over 45% in size
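AMA1 (3D7) with his tag at 25 nM final met compounds first, then biotinylated RON2 peptide at 25 nM; detection used donor plus acceptor beads, 10 µg/mL apiece, read by AlphaScreen after 30 min at room temperature.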
Pf growth 96h: inhibits malaria parasite growth, 96 h; P. falciparum luciferase reporter growth, 96 h; Potency, µM (top dose mostly 28.7 µM), most hits filed as inhibitors; 320,000 tested, 6.9% active; AID 504834
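P. falciparum expressing integrated firefly luciferase grown in erythrocytes (2% hematocrit, 0.05% parasitemia final) with compounds for 96 hours at 37 C, 5% CO2. Growth inhibition read as loss of luminescence after adding luciferase detection reagent.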
CHX counter: counter-screen hit for Shiga toxin inhibitors, cycloheximide | cell reporter, cycloheximide protein synthesis inhibition counterscreen | max response, % | 300,000 tested, 12% active | AID 2314; in the data active = max response mostly above about 13%, no sharp cut-off; inactive = mostly below about 14%; note: read at 38.3 µM for the half of the compounds with a filed dose
Pf growth 48h: P. falciparum growth inhibition at 48 hours (one generation); 310,000 tested, 5.9% active; P. falciparum luciferase growth in erythrocytes, 48 h; Potency, µM (top dose mostly 28.7 µM), usual class: inhibitors
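Erythrocytes infected with P. falciparum carrying an integrated firefly luciferase reporter (2% hematocrit, 0.1% parasitemia final) were exposed to compounds in RPMI 1640 with 0.5% Albumax at 37 C, 5% CO2. Growth inhibition was scored as reduced luminescence.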
Shiga toxin inh: Shiga toxin inhibition; Vero cells, Shiga toxin protein synthesis inhibition reporter; inhibition, % at 38.7 µM; 290,000 tested, 9.2% active; in the data active = inhibition mostly above about 28%, no sharp cut-off; inactive = mostly below about 43%
SARS PLP yeast: SARS-CoV PLP inhibition in yeast; 330,000 tested, 0.19% active; Potency, µM (doses to about 32.9 µM), hits mostly activators; S. cerevisiae expressing SARS-CoV PLpro, growth rescue; calls by dose curve; note: nearly all actives have a fitted effect of over 55% in size
Hits are given with their value; - = inactive; ? = inconclusive; . = not tested or not shown; [ ] = dose if it differs, or a comment. Compounds with a hit are over-represented: about 19% of the library has one in this group of screens. Unless noted, calls come from the whole dose curve; as a rule, active = well fitted curve in the direction sought with a large enough effect; inconclusive = small, poorly fitted or top-dose-only effect, or another doubt; inactive = no such curve, though single readings can be large; an effect the other way counts as inactive or inconclusive.

SMILES	AMA1-RON2 inh	Pf growth 96h	CHX counter	Pf growth 48h	Shiga toxin inh	SARS PLP yeast
COc1ccc([N+](=O)[O-])cc1NC1C2CC3CC(C2)CC1C3 (stereo not given)	-	0.52µM	-	-	-	-
COc1cc(C2C(C#N)=C(N)OC3=C2C(=O)CC(C)(C)C3)ccc1OCCN1CCOCC1 (stereo not given)	-	-	21	-	-	-
CCC(CCC(=O)Nc1ccn(-c2ccccc2)n1)C(=O)O (stereo not given)	-	-	-	-	-	-
CC(=O)N1CCc2cc(S(=O)(=O)CCC(=O)N3CCN(c4cc(C)ccc4C)CC3)ccc21	-	-	-	-	-	-
CCCNC(=O)C1(C)CCN(C(=O)c2ccc3snnc3c2)C1 (stereo not given)	-	.	.	.	.	.
O=C(NC(=S)Nc1ccc(Cc2ccncc2)cc1)c1ccccc1F	-	-	24	?	-	-
CC(C)CCNC(=O)C(CC(C)C)N(Cc1ccc2c(c1)OCO2)C(=O)c1snc(C(N)=O)c1N (stereo not given)	-	-	-	?	-	-
CCOC(=O)CSc1nc2ccc(C)cc2cc1C#N	-	.	59	-	80	-
Cc1ccc(N(CC(=O)NC2CCCC2)C(=O)CCC(=O)Nc2ccccn2)cc1C	-	-	-	-	-	-
COc1ccc(OC)c(/C=N/NC(=O)c2cc3c(OC)cc(OC)cc3[nH]2)c1	-	?	-	?	-	-
CCCCN1CC(=O)N2[C@H]3c4ccccc4OC[C@@H]3[C@H](c3ccccc3)[C@]2(C)C1=O	-	5.86µM	.	?	.	-
Cc1cc(C(=O)CSc2nnc(-c3cccnc3)n2-c2ccccc2F)c(C)n1CC1CCCO1 (stereo not given)	-	15µM	-	.	-	-
C/C(=N\NC(=O)c1cccnc1)c1cc2ccccc2o1	-	?	-	-	-	-
O=C(CN1C(=O)C(=O)N(Cc2ccccc2)C1=O)Nc1ccc(F)c(Cl)c1	-	-	-	-	-	-
c1ccc2c(c1)ncn2CCOCCOCCn1cnc2ccccc21	-	-	-	?	-	-
C[n+]1ccc(/C=C/c2c[nH]c3ccc(F)cc23)cc1	-	?	-	0.37µM	-	-
CCCCCCCCN1C(=O)[C@H](CC(=O)NCCCOCCCC)C[C@@]2(C(=O)OC)CCCCC=C12	-	.	.	.	.	.
CC1=C(C(=O)N(C(C)C)C(C)C)CC(CC(=O)NCc2cccs2)C(=O)N1CCC1=CCCCC1 (stereo not given)	-	.	.	.	.	.
CCN(CC)c1ccc2cc(C(=O)NCc3ccc(F)cc3)c(=N)oc2c1	.	1.7µM	-	?	-	-
CC[C@H]1OC(=O)[C@H](C)[C@@H](O[C@H]2C[C@@](C)(OC)[C@@H](O)[C@H](C)O2)C(C)[C@@H](O[C@@H]2O[C@H](C)C[C@H](N(C)C)[C@@H]2O)[C@](C)(OC)C[C@@H](C)C(=O)[C@H](C)[C@@H](O)[C@]1(C)O (stereo not given in full)	.	1.3µM	.	13µM	.	.
CCCCn1c(N)c(N(CCC(C)C)C(=O)CCCc2nc3ccccc3s2)c(=O)[nH]c1=O	-	15µM	-	-	-	-
CC(C)[C@H](NC(N)=O)C(=O)Nc1ccc(F)c(Cl)c1	-	-	-	-	-	-
CC(C)CN(CC(C)C)C(=O)CCCC(=O)N(CC(C)C)CC(C)C	-[2.32 µM]	-	-	-	-	-
N/C(=N\c1nc2c(c(=O)[nH]1)CCCC2)Nc1ccc(Oc2ccccc2)cc1	-	8.3µM	-	?	-	-
CCN(CC)S(=O)(=O)c1ccc2c(c1)N(CC(=O)Nc1ccc(NC(C)=O)cc1)C(=O)CO2	-	?	-	-	-	-
SMILES	AMA1-RON2 inh	Pf growth 96h	CHX counter	Pf growth 48h	Shiga toxin inh	SARS PLP yeast
COc1cccc(C2=NOC(C(=O)N3CCC4(CC3)OCCO4)C2)c1 (stereo not given)	-	-	52	-	97	-
COc1cc(OC)cc(C(=O)N/N=C/c2ccc(OC)c(COc3ccc(F)cc3)c2)c1	-	-	-	-	-	-
O=C1NC[C@H](CCCCN2C[C@H](Cc3ccc(O)cc3)N(CCc3ccccc3)C(=O)C2=O)N(CC2CCCCC2)C1=O	-	.	.	.	.	.
O=C(Nc1cccc(C(F)(F)F)c1)Nc1ccon1	-	-	-	-	-	-
COc1ccc(-c2noc(CSc3nc(-c4ccccc4)cc(=O)[nH]3)n2)cc1OC	-	-	-	-	-	-
COc1ccc(CCNC(=O)C/C(C)=N/NC(=O)c2cnccn2)cc1	-	-	36	-	41	-
Cc1cccc(N(C(=O)CNC(=O)c2cccs2)C(C(=O)NC2CCCC2)c2ccncc2)c1 (stereo not given)	-	-	-	-	-	-
